This note sets out measurements from PubChem BioAssay AID651899 (Broad Institute, 2012).

Measured potencies and affinities stand elsewhere. Calls of active or inactive are those of the source. How the calls were made is not given here.

A short description of the test: cytotoxicity in HEK293 cells, dose response, cytotoxicity control, cell-based, plate reader, cherry-pick (AID 651899).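 Further: cells exposed to compound for 48 hours.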 Conditions: series mostly up to 26 µM.
`COc1cc2c3cc1Oc1cc(ccc1O)C[C@@H]1c4c(cc(OC)c(O)c4Oc4cccc(c4)C[C@@H]3N(C)CC2)CC[N+]1(C)C`: the call was inactive.

As to `O=c1[nH]c(N2CCN(Cc3ccc4c(c3)OCO4)CC2)nc2c1CCC2`, the compound was called inactive.

For `COc1ccc2c(c1)c(C(=O)CN1CCC3(CC1)OCCO3)c(C)n2Cc1ccccc1`, the compound was classed as inactive.

Regarding `CCc1nc2ccc(Br)cc2c(=O)n1-c1ccccc1C(F)(F)F`, the outcome was inactive.

For the compound `CC(=O)N1CCN(c2ccc([N+](=O)[O-])cc2C=C2C(=O)NC(=O)NC2=O)CC1`, the result was inactive.

As to `Cc1nc2nc(SCC(=O)N3CCC4(CC3)OCCO4)nn2c(C)c1Cc1ccccc1`, the compound was classed as inactive.

For the compound `O=[N+]([O-])c1ccc(C[n+]2c(-c3ccccc3)cc(-c3ccccc3)cc2-c2ccccc2)cc1`, the call was inactive.
